Unmarked numbers belong to inactive results. The source made the active and inactive calls. Calls come from the whole dose curve; as a rule, active = well fitted curve in the direction sought with a large enough effect in the repeat runs; inconclusive = weak or mixed curves; inactive = flat fitted curve, though single readings scatter.
Assay: qHTS assay to test for compound auto fluorescence at 535 nm (green) in HEK293 cell free culture (AID 720682)
Settings: cell-free medium, green autofluorescence 485/535 nm, hits give high values; series mostly up to 91.3 µM
From the text: U.S. Tox21 Program National Center for Advancing Translational Sciences [NCATS] NIH Chemical Genomics Center [NCGC] U.S. Environmental Protection Agency [EPA] National Institutes of Environmental Health Sciences [NIEHS] National Toxicology Program [NTP] U.S. Food and Drug Administration [FDA] Tox21 Assay Overview: Compound auto fluorescence often interferes with screening of the compound library against various biological targets and signaling pathways. Some of these compounds may have fluorophoric properties. Such properties may interfere with the assay outputs resulting in false positives and/or negatives. To decrease such complications and ensure the compound activities are relevant in terms of biological response, the Tox21 10K compound library was screened for auto fluorescence. From the fluorophores used as reporter signals in our screening assays, the auto fluorescence equivalencies of compounds against three fluorophores have been evaluated: Triamterene, Fluorescein and Rose Bengal sodium for blue, green and red fluorescence, respectively. The fluorescence intensities were measured using Excitation/Emission wavelengths at 405/460nm, 485/535nm and 540/590nm for blue, green and red labels, respectively. This assay includes the green fluorescence data.
Tox21 Assay Protocol Summary: 5 uL of culture medium (DMEM containing 10% FBS) per well was dispensed into black wall/clear bottom 1536-well plates using a Multidrop Combi Dispenser (ThermoFisher Scientific, Waltham, MA). After 23 nL compound or DMSO vehicle was transferred into assay plate by a pintool work station (Kalypsys, San Diego, CA), fluorescence intensities in the assay plates were measured by an Envision (PerkinElmer, Shelton, CT) plate reader using three labels for measuring blue, green and red fluorescence at […] 460, 535 and 590nm respectively.
% is set by controls: 0 for no effect and ±100 for the full control effect.

| Compound | outcome | activity change |
| --- | --- | --- |
| C#CC(C)(C)O | inactive |  |
| CCOC(=O)N(C)N=O | inactive |  |
| CON(C)C(=O)Nc1ccc(Br)cc1 | inactive |  |
| Cc1cc(OC(=O)N(C)C)nn1C(=O)N(C)C | inactive |  |
| CN(C)CCc1c[nH]c2cccc(OP(=O)(O)O)c12 | inactive |  |
| N=C(N)[Se] | inactive |  |
| O=C(O)c1c(Cl)ccc2cc(Cl)cnc12 | inactive |  |
| CNC(=O)Oc1cc(C)c(N(C)C)c(C)c1 | inactive |  |
| CC(C)(C)C(=O)C(Cl)Cl | inactive |  |
| O=C/C=C/c1ccco1 | inactive |  |
| COC(=O)c1ccc(CBr)cc1 | inactive |  |
| C[N+]1(C)CCCCC1 | inactive |  |
| COC(=O)[C@@H](N)CCCN/C(N)=N/[N+](=O)[O-] | inactive |  |
| CC(Cc1ccccc1)NCCn1cnc2c1c(=O)n(C)c(=O)n2C (stereo not given) | inactive |  |
| NCC1(CC(=O)O)CCCCC1 |  | 0.0242% [at 18.6 µM] |
| C=CC1(C)OC(=O)N(c2cc(Cl)cc(Cl)c2)C1=O (stereo not given) | inactive |  |
| O=C(NC(O)C(Cl)(Cl)Cl)NC(O)C(Cl)(Cl)Cl (stereo not given) | inactive |  |
| CCCC[N+](=O)[O-] | inactive |  |
| CC[C@@H](CO)NC(=O)[C@@H]1C=C2c3cccc4[nH]cc(c34)C[C@H]2N(C)C1 | inactive |  |
| CCN(CC)C1CCCCC1 | inactive |  |

| Compound | outcome | activity change |
| --- | --- | --- |
| Cc1cccc2sc3nncn3c12 | inactive |  |
| [O-][Br+2]([O-])O | inactive |  |
| C=C(Cl)CCl | inactive |  |
| N[C@@H]1C[C@H]1c1ccccc1 | inactive |  |
| C#CCOC(=O)/C=C(C)/C=C/CC(C)CCCC(C)C (stereo not given) | inactive |  |
| Cc1ccc(Cl)c(O)c1 | inactive |  |
| O=[N+]([O-])CCO | inactive |  |
| C=CC(=O)OCCN(C)C | inactive |  |
| ClCOCCl | inactive |  |
| C=CCc1cc(OC)c2c(c1)OCO2 | inactive |  |
| COP(=O)(OC)O/C(C)=C/C(=O)N(C)C | inactive |  |
| NC1(c2ccccc2)CCCCC1 | inactive |  |
| CNC(=O)Oc1ccccc1C(C)C | inactive |  |
| O=CCCl | inactive |  |
| C=CCN1CC[C@]23CCCC[C@H]2[C@H]1Cc1ccc(O)cc13 | inactive |  |
| CCN(CCO)CCn1c(Cc2ccccc2)nc2c1c(=O)n(C)c(=O)n2C | inactive |  |
| Cn1c(N)nc2c3cccnc3ccc21 | inactive |  |
| O=P(O)(O)c1ccccc1 | inactive |  |
| CCOP(=S)(OCC)SCCl | inactive |  |
| BrCC1CO1 (stereo not given) | inactive |  |

From PubChem BioAssay (Tox21)
